# Assay results from PubChem BioAssay AID435005 (Broad Institute, 2010).
# About 2,400 (0.8%) of roughly 300,000 compounds were called active. Many of the other results were omitted from the sample, so actives are more common in it than they were. Values without a mark were called inactive.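 Rule for the calls: active = Every replicate reaches about 75%, or at least half do and their mean reaches it too (limit read from the data); inconclusive = At least half of replicates reach the limit but their mean does not; inactive = Under half of replicates reach the limit.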
# Assay: inhibitors of cytokine-induced beta cell apoptosis, primary screen, luminescence (AID 435005);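 note: 0% = cytokine-treated negative control wells and 100% = positive control rescue; higher means more ATP so stronger rescue from cytokine killing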
# Conditions: INS-1E cytokine-induced death, ATP luminescence, 48 h; active compounds read high; percent of positive-control rescue, neutral wells zero; concentration not given here
row,Structure (SMILES),protection from apoptosis
1,CCOC(=O)C1=C(c2ccc(OC)cc2)C(=O)c2ccccc2C1=O,130% (active)
2,COc1cc(OC)c(N2CC(C(=O)Nc3cc(Cl)ccc3N3CCOCC3)CC2=O)cc1Cl (stereo unspecified),26.3%
3,CC(NC(=O)COC(=O)c1ccc2ccccc2n1)c1ccccc1 (stereo unspecified),-4.86%
4,CCOc1cc(N2CCOCC2)c(OCC)cc1NC(=O)COc1cccc(Cl)c1,0.61%
5,CN(CC(=O)Nc1ccc(OC(F)F)cc1)S(=O)(=O)/C=C/c1ccccc1,-0.758%
6,CCN(CC)c1ccc(/C=N/Nc2nc(C)cc(C)n2)c(O)c1,81.7% (active)
7,Cc1ccc(OCCCn2c(=O)oc3ccccc32)cc1,1.16%
8,O=C(N[C@@H]1C/C=C\C[C@@H](CC(=O)N(CCO)Cc2ccccc2)C(=O)N[C@H](Cc2ccccc2)COC1=O)OCC1c2ccccc2-c2ccccc21,50.5%
9,CCOC(=O)c1cnc(-n2nc(C)cc2C)nc1NNc1cc(C)nc(-c2ccccc2)n1,84.8% (active)
10,CCOC(=O)/C(=C\c1ccc([N+](=O)[O-])cc1)C(=O)c1cc(C(C)=O)c(Nc2ccccc2)s1,107% (active)
11,O=C(Nc1ccccc1Cl)Nc1cccc2cccnc12,15.9%
12,COc1ccc(NC(=O)N(C)C[C@H]2Oc3ccc(NC(=O)C4CC4)cc3C(=O)N([C@H](C)CO)C[C@@H]2C)cc1,-3.33%
13,CCCCCCc1cc2cc(-c3nnc(-c4ccccc4)o3)c(=O)oc2cc1O,119% (active)
14,COc1ccc(N(C(=O)c2cccnc2)S(=O)(=O)c2ccc3c(c2)n(C)c(=O)n3C)cc1,-8.54%
15,Nc1ccc(Nc2ccccc2)cc1,78% (active)
16,c1ccc2cc(CCCc3cc4ccccc4cn3)ncc2c1,-10.4%
17,COc1cc(CC(=O)Nc2nc(-c3ccc(F)c(F)c3)cs2)cc(OC)c1OC,92.9% (active)
18,Cc1ccc(CC(=O)Nc2ccc(S(=O)(=O)N3CCOCC3)cc2)cc1C,0.192%
19,Cc1cc(S(=O)(=O)NC2CCCCC2)ccc1OCC(=O)NCc1cccnc1,6.11%
20,CCOC(=O)c1ccc(-c2ccc(C(=O)Nc3cccnc3)o2)cc1,3.72%
21,CC(=O)Nc1ccc(S(=O)(=O)NCC(=O)OCC(=O)c2ccc[nH]2)cc1,0.385%
22,O=C(/C(=C/c1cccc(Cl)c1)c1nc2ccccc2[nH]1)c1ccccc1,101% (active)
23,Cc1ccc(C(=O)Nc2ccccc2-c2ccccc2)cc1S(=O)(=O)Nc1ccccc1,12.9%

row,Structure (SMILES),protection from apoptosis
1,c1ccc(NCc2cccc3ccccc23)nc1,-6.69%
2,CCOC(=O)c1cc(NC(=O)c2cccnc2)ccn1,-6.76%
3,COc1ccc2c(c1)CCNC2Cc1ccc(OC)c(O)c1 (stereo unspecified),-7.35%
4,COc1cccc(CNCCc2c[nH]c3ccccc23)c1OCc1ccccc1F,82.8% (active)
5,COc1ccc(NC(=O)CNc2cc(S(=O)(=O)N3CCOCC3)ccc2N2CCOCC2)c(OC)c1,-2.12%
6,Cc1ccccc1NCC(=O)N/N=C\c1ccc([N+](=O)[O-])s1,3.12%
7,NS(=O)(=O)c1ccc2nc(NC(=O)C3=COCCO3)sc2c1,-1.35%
8,Cn1c(=O)[nH]c(=O)c2c1nc(N1CCN(C(c3ccccc3)c3ccccc3)CC1)n2CCO,99.9% (active)
9,Cn1cncc1C#Cc1c(-c2ccsc2)sc2ccccc12,-6.24%
10,COc1ccc(CNc2nc(NCc3ccc(OC)cc3)c3ncn(C4CCCC4)c3n2)cc1,-10.2%
11,Nc1nonc1-n1nnc(C(=O)N/N=C\c2ccncc2)c1CN1CCCCC1,-8.98%
12,CCCCCCc1ccc(O)cc1O,-5.91%
13,COc1ccc(CCNC(=O)CSc2nc3[nH]ncc3c(=O)n2-c2cccc(C(F)(F)F)c2)cc1OC,4.86%
14,Cc1c(Cl)c([N+](=O)[O-])nn1CCCC(=O)Nc1cc(Cl)ccc1Cl,5.23%
15,c1ccc(CN2CCC(N=C3NN=C(c4ccc5c(c4)OCCO5)CS3)CC2)cc1,-0.528%
16,CCOC(=O)C1=C(CN2CCc3ccccc32)NC(=O)NC1c1ccc(Cl)cc1 (stereo unspecified),-0.812%
17,C/C(N)=C(/C#N)C(=O)COC(=O)c1cc(-c2cccc(Br)c2)nc2ccccc12,-5.26%
18,C[C@@H]1CN([C@@H](C)CO)C(=O)c2cccc(NS(=O)(=O)c3ccc(F)cc3)c2O[C@H]1CN(C)C(=O)NC1CCCCC1,-0.297%
19,COc1ccc(C2(c3ccc(OC)cc3)NC(=O)N(CC(=O)Nc3cc(C)on3)C2=O)cc1,-3.35%
20,Cc1ccc(-c2nn(-c3ccccc3)cc2C(=O)Nc2cccc(S(=O)(=O)N3CCOCC3)c2)cc1,1.74%
21,CC(=O)NCCC(=O)Nc1nc(-c2ccc3c(c2)OCCO3)cs1,-3.86%
22,COc1ccc(C(=O)COC(=O)C(O)c2ccccc2)c(OC)c1 (stereo unspecified),-0.354%
23,CN(CC(=O)NCC(c1ccccc1)N1CCCC1)S(=O)(=O)c1ccc(Cl)cc1 (stereo unspecified),-2.83%
